Measurements taken from the supplement of paper PMC3334620.
The full ranking holds about 33,000 sequences; the median of “E-score (-0.5 to 0.5)” is about -0.0059, and the highest 2% start at about 0.26. Shown is part of a subset that was picked to be rich in the highest values.

Molecular target: T1, Cin5 (UniProt P40917)
T1 sequence: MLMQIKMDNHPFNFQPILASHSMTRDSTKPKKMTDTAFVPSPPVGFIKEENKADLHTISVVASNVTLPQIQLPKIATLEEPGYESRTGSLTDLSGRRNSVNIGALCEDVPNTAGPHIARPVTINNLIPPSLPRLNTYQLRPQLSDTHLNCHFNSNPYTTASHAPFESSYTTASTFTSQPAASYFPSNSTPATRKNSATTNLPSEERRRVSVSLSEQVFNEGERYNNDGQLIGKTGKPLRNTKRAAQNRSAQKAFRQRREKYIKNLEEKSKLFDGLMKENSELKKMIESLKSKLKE
Assay: PBM E-score (8-mer binding enrichment) (E-score (-0.5 to 0.5)); higher = stronger / more preferred TF binding
Details: protein concentration: 100 nM; construct: GST-full length
Method in brief: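 Universal all-10-mer Agilent arrays, fresh or stripped once, were converted to double-stranded form by primer extension. GST-tagged yeast transcription factors from PURExpress in vitro transcription/translation, full-length or DNA-binding domain only, were applied at about 100-200 nM and detected with fluorescent anti-GST. After masliner normalisation, the Universal PBM Analysis Suite scored each ungapped eight-base word together with its reverse complement by E-score.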

In order of rising “PBM E-score” value:
1. CAGACTAG  -0.237
2. GACTCCAA  -0.226
3. ATCCTTCC  -0.2
4. GGCGCGGA  -0.189
5. GTAGTCAC  -0.185
6. CAAAAAGG  -0.138
7. CTGGACGA  -0.129
8. GACTACCC  -0.127
9. CCGCCGAC  -0.119
10. AAAGCGTC  -0.113
11. GTGCCAAC  -0.0934
12. CTACTCAG  -0.0922
13. CTGGGTTA  -0.0908
14. AGGGGTGC  -0.088
15. GGGTTGAA  -0.0789
16. TGAGACCA  -0.078
17. AAGCCTGG  -0.072
18. GGGTCCAA  -0.0685
19. CTAGTGTC  -0.0545
20. CTGATAAC  -0.054
21. GGATGCAA  -0.0522
22. GGGGTTAA  -0.0418
23. AAAGCTAC  -0.0407
24. TCCAGGAA  -0.0393
25. ACTTTTAG  -0.0275
26. ATGATAGG  -0.0261
27. CCCGTTCA  -0.0227
28. GCCGTGAC  -0.0205
29. ATGATAGA  -0.0131
30. CCAATAGA  -0.01
31. CGAAAGAC  1e-05
32. CAAGGAGG  0.00169
33. CCCCGGGA  0.0124
34. AACTGTCT  0.0125
35. TCTAATAA  0.0206
36. ACTTTTAA  0.0259
37. AACCCGAC  0.0291
38. CTGGTTTC  0.0335
39. AACTGGAA  0.0471
40. GAACAGAC  0.0587
41. ATAGGTCA  0.0611
42. GATCTAAA  0.0626
43. CCATTATC  0.0699
44. TAAGGCAA  0.0779
45. CCTAATAA  0.0783
46. CATTTATC  0.0882
47. CATTTTAA  0.0885
48. AGCTGATA  0.0998
49. GAATTATA  0.101
50. ACATTATG  0.106
51. AATAGAAT  0.106
52. GTGATAAC  0.125
53. CAATTATA  0.126
54. CAATTAAC  0.134
55. ACAGAACA  0.136
56. CATTTTAG  0.137
57. CAATTATG  0.141
58. GAATTATC  0.145
59. ATGAATAG  0.148
60. ACCCCGAT  0.155
61. ATTAATGG  0.156
62. ATTAAAAA  0.162
63. GGTAATAC  0.168
64. AAATTATT  0.183
65. GTTAATAA  0.186
66. ATGATAAA  0.188
67. CTTAATAC  0.191
68. ATACTCAA  0.204
69. ATGATAAG  0.204
70. ACGCAATA  0.209
71. AAATTAAA  0.214
72. CCCATTCA  0.214
73. AAATTATG  0.24
74. CAATTACA  0.242
75. AAATTACA  0.248
76. AATTTATA  0.249
77. AACCCGAT  0.258
78. ATACTCAG  0.258
79. TAATTACA  0.259
80. AAATTATA  0.262
81. ATGATAAC  0.262
82. CATTTTAC  0.263
83. CTTAATAA  0.267
84. ATGATAGC  0.269
85. AATTTATC  0.27
86. ATTAATAC  0.27
87. ATTAATAG  0.272
88. ATGATAAT  0.272
89. ACTTTTAC  0.273
90. CAATTATC  0.277
91. AAATTATC  0.278
92. ACATTATC  0.289
93. ATTAATAA  0.336
94. TAATTATA  0.351
